# About 1,500 (65%) of roughly 2,300 compounds were called active. So high a share suggests a set chosen from earlier hits. Some of the results follow. Potency and affinity values are given separately. Values without a mark were called inactive. How the calls were made is not given here.
# Experiment: replicating M. tuberculosis growth inhibition, dose response, non-replicating M. tuberculosis project, H37Rv (AID 492952);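 further: Mycobacterium tuberculosis grown in culture; growth inhibition read after a week of incubation; 0% = bacteria alone untreated and 100% = bacteria with high antibiotic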
# Conditions: series mostly up to 50 µM; inhibition: at the top concentration
row,SMILES,inhibition
1,Nc1ccccc1C(=O)NNC1=C(C(=O)C(F)(F)F)CCC1,-1.02%
2,COc1ccc(C)c2sc(NC(=O)CCS(=O)(=O)c3ccccc3)nc12,4.31%
3,Cc1ccc(-c2nnc(-c3cccs3)o2)cc1,0.17%
4,O=C(NC1CCCC1)c1cc(-c2cccs2)on1,1.34%
5,CN1C(=O)CC(N2CCC(c3nc4ccccc4s3)CC2)C1=O (configuration not stated),-6.77%
6,COc1ccc(OCCOC(=O)CCS(=O)(=O)c2ccc(C)cc2)cc1,0.82%
7,CSc1ccc(COC(=O)CCS(=O)(=O)c2ccc(C)cc2)cc1,6.07%
8,O=C(COc1ccc(F)cc1)Nc1ccc2c(c1)OCCO2,25.3%
9,O=C(CCS(=O)(=O)c1ccc(Cl)cc1)Oc1ccc2c(c1)OCO2,2.49%
10,Cc1ccc(NC(=O)CC2SC3=NCCCN3C2=O)c(C)c1 (configuration not stated),4.67%
11,CC(C)c1ccc(C2=C(O)c3ccccc3C(=O)C2=O)cc1,-2.49%
12,CC1CCCN(CCSc2ccc(Cl)cc2)C1 (configuration not stated),12.8%
13,CCOC(=O)Nc1ccc2c(c1)N(C(=O)CCN1CCOCC1)c1ccccc1S2=O (configuration not stated),2.63%
14,Cc1ccc(C(=O)CCC2CCCC2=O)cc1 (configuration not stated),-3.32%
15,CC(CN1CCOCC1)OC(=O)c1ccc2c(c1)OCCO2 (configuration not stated),0.51%
16,NCCCN1CCOCC1,-1.85%
17,CCOC(=O)C1CCN(CCCSc2ccc(Cl)cc2)CC1,-0.24%
18,Clc1ccc(SCCCCN2CCNCC2)cc1,4.18%
19,O=Cc1ccc(-c2ccc(Cl)cc2Cl)[nH]1,22.4%
20,O=C(CCCSc1nc2ccccc2s1)NCc1ccco1,-2.55%
21,Fc1ccc(COc2ccc(-c3nnco3)cc2)cc1,0.98%

row,SMILES,inhibition
1,COC(=O)CCSCc1cn2cc(Cl)ccc2n1,-0.87%
2,Cc1cc2n(n1)SC(Nc1ccccc1)N2 (configuration not stated),3.35%
3,CC(C)n1c(=S)[nH]c2ccccc2c1=O,3.34%
4,CC(C)(C)NCc1cc(Br)ccc1OC1CCCC1,4.3%
5,COc1ccc(-n2c3c(cc(C(=O)NNc4ccccc4)c2=O)C(=O)CC(C)(C)C3)cc1,-1.68%
6,Clc1ccccc1OCc1nnc(-c2ccccc2)o1,4.87%
7,c1ccc(Cc2nnc(-c3ccccc3)o2)cc1,2.02%
8,O=C1NC(=S)S/C1=C\c1ccc(SCc2ccco2)o1,-0.39%
9,COc1ccc(OCCCC(=O)Nc2ccc(N3CCOCC3)cc2)cc1,-1.48%
10,CN(CC(=O)Nc1ccc(Cl)cc1)C1CCCCC1,-1.09%
11,Cc1ccc(C(=O)C=CNNC(=O)c2ccccc2)cc1,10.6%
12,O=C(C1CCN(C2CC(=O)N(Cc3ccccc3)C2=O)CC1)N1CCCCCC1 (configuration not stated),-5.07%
13,CC(C)CN(Cc1c(O)ccc2ccccc12)CC(C)C,5.53%
14,COc1ccccc1CCNC(=O)c1ccc(C)o1,3.56%
15,O=C(NCCSc1ccccc1)c1ccc(Br)cc1,-3.27%
16,COc1ccc(C(=O)C=CNNC(=O)c2ccc(Cl)cc2)cc1,1.86%
17,CCOc1ccc(NC(=O)CCNC(=O)c2ccc(Br)cc2)cc1,11.1%
18,O=C(Oc1cccc2cccnc12)c1cccc(-n2cnnn2)c1,-0.76%
19,Cc1ccc(C2=N/C(=C\c3cccnc3)C(=O)O2)cc1,-1.93%
20,Cc1cccc(C2=N/C(=C\c3cccnc3)C(=O)O2)c1,0.69%
21,CN(CCOCCOc1ccc(F)cc1)Cc1ccccc1,-0.16%

row,SMILES,inhibition
1,CN(CCCCOc1ccc(F)cc1)Cc1ccccc1,-6.23%
2,O=C1CC(N2CCN(c3ccccc3)CC2)C(=O)N1CCc1ccccc1 (configuration not stated),3.41%
3,CC(NC(=O)COc1ccccc1F)C1CC2CCC1C2 (configuration not stated),10.3%
4,O=C(COc1ccccc1)NC1CCCCC1,4.93%
5,O=C(NCCC1=CCCCC1)c1coc(=O)c(Br)c1,-8.02%
6,COc1cc(/C=N/Nc2cccc3cccnc23)cc(OC)c1O,0.63%
7,COc1ccc(N2CCN(CC(=O)NC(=O)NC(C)(C)C)CC2)cc1,-7.18%
8,COc1ccc(OCC(=O)Nc2ccc(N3CCN(C(=O)c4ccco4)CC3)cc2)cc1,2.2%
9,CN(C)Cc1ccccc1Sc1ccc(Br)cc1,4.09%
10,CC1CCCN(CCCOc2ccc([N+](=O)[O-])cc2)C1 (configuration not stated),-7.03%
11,O=C1c2ccccc2C(=O)N1CCOc1ccc(F)cc1,-6.11%
12,COc1ccc(N=Cc2nc(-c3ccccc3)oc2OC(C)=O)cc1,9.7%
13,COc1ccccc1N=Cc1nc(-c2ccccc2)oc1OC(C)=O,9.47%
14,CC1(C)CC(=O)C2=C(C1)OC(N)=C([N+](=O)[O-])C2c1ccc(C#N)s1 (configuration not stated),25.2%
15,C/C(=N\NC(=O)COc1cccc(C)c1)c1ccc2ccccc2c1O,5.19%
16,Cc1ccc(N2C(=O)CC(Sc3nccc(C)n3)C2=O)cc1 (configuration not stated),3.55%
17,O=C(CCC1CCCC1)NCc1ccccn1,-3.52%
18,COc1cccc(CC2(CO)CCCN(Cc3sc(N4CCCC4)nc3Cl)C2)c1 (configuration not stated),0.34%
19,COc1cccc(C(=O)C2CCCN(CC3=Cc4cc(OC)ccc4OC3)C2)c1 (configuration not stated),9.31%
20,CCOC(=O)N1CCC(NC(=O)C2CCN(c3nc(-c4ccc(OC)cc4)no3)CC2)CC1,-1.07%
